In all, about 81,000 sequences were measured (“one-hybrid fitness for binding parS DNA”: median about -0.17, highest 2% from about 0.51 on). The entries come from a sample that favours the highest values as a whole.

The labels stand for the following.
B1: Caulobacter ParB omega fusion; a variant is named by its letters at X, in order, B8GW30 (parent)
chain: MESVVVGEPGMSEGRRGLGRGLSALLGEVDAAPAQAPGEQLGGSREAPIEILQRNPDQPRRTFREEDLEDLSNSIREKGVLQPILVRPSPDTAGEYQIVAGERAWRAAQRAGLKTVPIMVRELDDLAVLEIGIIENVQRADLNVLEEALSYKVLMEKFERTQENIAQTIGKSXSHVANXMRLLXLPDEVQSYLVSGELTAXHARAIAAAADPVALAKQIIEGGLSVRETEALARKAPNLSAGKSKGGRPPRVKDTDTQALESDLSSVLGLDVSIDHRGSTGTLTITYATLEQLDDLCNRLTRGI

In this experiment the parent is B1. As to the kind of experiment: one-hybrid fitness for binding parS DNA (scaled: cognate 1, non-cognate 0); higher = stronger binding. The following applies: with parS DNA site. The essentials:
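Fitness here means the log change in variant-to-wild-type read ratio between plasmids sequenced before and after selection. That scale was set so cognate equals 1 and non-cognate equals 0. The selection was a bacterial one-hybrid screen of Caulobacter ParB libraries, four specificity codons randomised, in E. coli USO carrying a HIS3 reporter with the site 19 bp from the promoter, grown 48 hours at 37°C on M9-minus-histidine with 0.1 mM IPTG and 5 mM 3-AT.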
Regarding GDED, the “one-hybrid fitness for binding parS DNA” value was at most 0.2.
Take SDVG: the “one-hybrid fitness for binding parS DNA” value was at most 0.2.
In the case of NRHA, the “one-hybrid fitness for binding parS DNA” value is at most 0.2.
With RRGA, the “one-hybrid fitness for binding parS DNA” value is 0.749.
In the case of NRSA, the “one-hybrid fitness for binding parS DNA” value is at most 0.2.
To NRQA belongs at most 0.2; to RGGA, 0.285.
Take RRQA: the “one-hybrid fitness for binding parS DNA” value came to 0.699.
For NRGA the value was at most 0.2.
For DRQA the value was at most 0.2; for DRSA, at most 0.2; for RRHA, 0.693.
For DRHA the value was at most 0.2; for RRSA, 0.693.
For the variant GDYT, the “one-hybrid fitness for binding parS DNA” value was at most 0.2.
For the variant HYRC, the “one-hybrid fitness for binding parS DNA” value is at most 0.2.
Consider YDLT, for which the “one-hybrid fitness for binding parS DNA” value is at most 0.2.
For IYQL the value was at most 0.2; for WAPR, at most 0.2.
In the case of MWAV, the “one-hybrid fitness for binding parS DNA” value was at most 0.2.
For ANEG, the “one-hybrid fitness for binding parS DNA” value was at most 0.2.
LPHA: the “one-hybrid fitness for binding parS DNA” value is at most 0.2.
SKVC: the “one-hybrid fitness for binding parS DNA” value was at most 0.2.
Take PETH: the “one-hybrid fitness for binding parS DNA” value was at most 0.2.
To RRLA belongs 0.815; to DRNA, at most 0.2; to NRCA, at most 0.2.
Consider DRLA, for which the “one-hybrid fitness for binding parS DNA” value is at most 0.2.
Turning to RRCA, the “one-hybrid fitness for binding parS DNA” value was 0.761.
As to RRNA, the “one-hybrid fitness for binding parS DNA” value amounted to 0.627.
Regarding NRLA, the “one-hybrid fitness for binding parS DNA” value is at most 0.2.
NRNA: the “one-hybrid fitness for binding parS DNA” value is at most 0.2.
With DRCA, the “one-hybrid fitness for binding parS DNA” value is at most 0.2.
As to RRDA, the “one-hybrid fitness for binding parS DNA” value was determined as 0.851.
For QLGG, the “one-hybrid fitness for binding parS DNA” value is at most 0.2.
On to IAPM, for which the “one-hybrid fitness for binding parS DNA” value is at most 0.2.
Turning to RPYR, the “one-hybrid fitness for binding parS DNA” value was at most 0.2.
In the case of TTSM, the “one-hybrid fitness for binding parS DNA” value was at most 0.2.
Turning to ICYT, the “one-hybrid fitness for binding parS DNA” value is at most 0.2.
For SEWR the value was at most 0.2; for RRYA, 0.813.
As for RRRA, the “one-hybrid fitness for binding parS DNA” value was determined as 0.501.
To NRYA belongs at most 0.2; to DLNV, at most 0.2.
Take GSGS: the “one-hybrid fitness for binding parS DNA” value is at most 0.2.
To YIFC belongs at most 0.2; to INTG, at most 0.2; to RVEP, at most 0.2.
To RVES belongs 0.948.
For RVED the value was at most 0.2.
Turning to RVEC, the “one-hybrid fitness for binding parS DNA” value is 0.805.
Turning to RVEN, the “one-hybrid fitness for binding parS DNA” value was determined as 0.294.
For RVEM the value was 0.231.
For RVET the value was 0.691; for RVEH, at most 0.2.
Turning to RVEF, the “one-hybrid fitness for binding parS DNA” value was at most 0.2.
To RVEK belongs at most 0.2; to RVEI, at most 0.2.
Take RVEG: the “one-hybrid fitness for binding parS DNA” value came out at 0.813.
In the case of HNSL, the “one-hybrid fitness for binding parS DNA” value was at most 0.2.
As to FLAG, the “one-hybrid fitness for binding parS DNA” value was at most 0.2.
For the variant RRQE, the “one-hybrid fitness for binding parS DNA” value is at most 0.2.
Take SFER: the “one-hybrid fitness for binding parS DNA” value was at most 0.2.
For the variant HAWC, the “one-hybrid fitness for binding parS DNA” value was at most 0.2.
To PTHS belongs at most 0.2.
For RYFA the value was 0.573; for RYAA, 0.559.
To NYFA belongs at most 0.2; to PYFA, at most 0.2; to NNWM, at most 0.2.
For the variant DTAQ, the “one-hybrid fitness for binding parS DNA” value was at most 0.2.
As to AYES, the “one-hybrid fitness for binding parS DNA” value is at most 0.2.
To PDYS belongs at most 0.2.
As to LGYC, the “one-hybrid fitness for binding parS DNA” value was at most 0.2.
For the variant PVSM, the “one-hybrid fitness for binding parS DNA” value was at most 0.2.
RIKA: the “one-hybrid fitness for binding parS DNA” value came to 0.745.
For NIVA the value was at most 0.2.
Take RIVA: the “one-hybrid fitness for binding parS DNA” value was found to be 0.585.
With YQPY, the “one-hybrid fitness for binding parS DNA” value was at most 0.2.
To GEYG belongs at most 0.2; to TWSS, at most 0.2.
To LCRP belongs at most 0.2; to RKDN, 0.329; to RKNG, 0.907.
Turning to RKNQ, the “one-hybrid fitness for binding parS DNA” value was at most 0.2.
To RKDG belongs 0.939; to RKNR, at most 0.2; to RKDH, 0.231.
As to TSWS, the “one-hybrid fitness for binding parS DNA” value was at most 0.2.
In the case of KARL, the “one-hybrid fitness for binding parS DNA” value was at most 0.2.
For PVGS the value was at most 0.2; for QVWC, at most 0.2; for RHFT, 0.707.
To RHFN belongs 0.319.
To RHAY belongs 0.403; to RHFP, at most 0.2; to RHAM, 0.28.
In the case of RHAT, the “one-hybrid fitness for binding parS DNA” value is 0.865.
For HWFS the value was at most 0.2; for RPMV, at most 0.2; for ETTA, at most 0.2.
To SPEG belongs at most 0.2; to RSSC, 0.966; to RESC, 0.215.
To RSSN belongs 0.436.
For RCSC, the “one-hybrid fitness for binding parS DNA” value turned out to be 0.961.
For RPSC the value was at most 0.2; for RSSH, at most 0.2.
Turning to TKKI, the “one-hybrid fitness for binding parS DNA” value is at most 0.2.
For QGCC the value was at most 0.2; for LEMT, at most 0.2; for CTGE, at most 0.2.
To VMPA belongs at most 0.2; to NSSL, at most 0.2.
Consider RLIT, for which the “one-hybrid fitness for binding parS DNA” value amounted to 0.795.
To RLPK belongs at most 0.2.
For RLIH the value was 0.21; for RLID, at most 0.2; for RLPQ, at most 0.2.
To RLPT belongs 0.58; to TGTF, at most 0.2.
Take DRTR: the “one-hybrid fitness for binding parS DNA” value is at most 0.2.
To QHDH belongs at most 0.2; to KIRG, at most 0.2; to MVRP, at most 0.2.
To RAFD belongs at most 0.2.
To RAAK belongs at most 0.2; to RAAT, 0.909; to RAAF, 0.242.
Regarding RAFH, the “one-hybrid fitness for binding parS DNA” value came out at 0.204.
To RAFT belongs 0.847; to CANR, at most 0.2.
For WEPV, the “one-hybrid fitness for binding parS DNA” value was at most 0.2.
To HEHL belongs at most 0.2; to CTTW, at most 0.2; to FEAS, at most 0.2.
DTAA: the “one-hybrid fitness for binding parS DNA” value is at most 0.2.
To RTFA belongs 0.592; to DTFA, at most 0.2.
As for RTAA, the “one-hybrid fitness for binding parS DNA” value came out at 0.579.
As to QTHE, the “one-hybrid fitness for binding parS DNA” value was at most 0.2.
For PSQT the value was at most 0.2; for QCPA, at most 0.2; for YTPS, at most 0.2.
For RLAA the value was 0.582; for KLFA, at most 0.2; for RLFA, 0.606.
To NLAA belongs at most 0.2; to DLAA, at most 0.2; to DLFA, at most 0.2.
IAKG: the “one-hybrid fitness for binding parS DNA” value is at most 0.2.
Take FVAR: the “one-hybrid fitness for binding parS DNA” value was at most 0.2.
As for RFID, the “one-hybrid fitness for binding parS DNA” value was at most 0.2.

The values are drawn from a collection of fitness landscapes (doi:10.1016/j.celrep.2020.107928).
